aSyn UTR inh: 5' untranslated region of α-synuclein, MLPCN primary screen; inhibition, % (tested at 7.5 µM); actives 0.82% (n = 300,000); alpha-synuclein 5'UTR reporter, inhibitor activity; in the data active means inhibition above about 60%;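 further: H4 neuroglioblastoma cells stably carrying SNCA 5'UTR luciferase fusion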
PAX8 reporter: inhibitors of PAX8 transcriptional activity in RMG-I cells | RMG-I TPO-luciferase reporter, SteadyGlo, 24 h | inhibition, % at 12.6 µM | actives 1.2% (n = 360,000) | AID 652154;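 active means mean replicate inhibition at least 60% with every replicate also reaching 60%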;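 further: luciferase light reporting Pax8 driven TPO promoter activity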
TRPM1 prom inh: MITF TRPM1 promoter inhibition in SK-MEL-5 cells | inhibition, % at 12.5 µM | actives 0.83% (n = 330,000) | AID 488899 | SK-MEL-5 TRPM1 promoter luciferase, 24 h;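 active means mean inhibition across replicates of 60% or more, whatever share of single replicates reaches that level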
EBV LMP1 NFkB: inhibitors of Epstein-Barr LMP1-induced NF-kappaB reporter | LMP1-induced NF-kappaB luciferase reporter cells, luminescence | inhibition, % at 12.5 µM | actives 0.69% (n = 350,000); in the data active means inhibition above about 41%
Shn3 3UTR inh: Schnurri-3 reporter inhibition in Clone20 osteoblasts | Clone20 osteoblast Shn3 3'UTR firefly luciferase, 24 h | inhibition, % at 12.5 µM | actives 0.52% (n = 360,000) | AID 588674;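 active means mean inhibition of at least 75% with every replicate also reaching 75%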
A number is an active result; n = inactive; x = not tested or not shown. An excerpt weighted towards active compounds, which were near 2.1% of everything screened.

SMILES	aSyn UTR inh	PAX8 reporter	TRPM1 prom inh	EBV LMP1 NFkB	Shn3 3UTR inh
Cc1ccc2nc(CSc3nc(C)ccc3C#N)[nH]c2c1	79	x	n	n	n
O=C(CCS(=O)(=O)c1ccccc1)Nc1ncc([N+](=O)[O-])s1	n	78	n	n	n
COc1ccc(C(=O)NCCNC(=O)c2ccccn2)cc1	n	n	n	n	n
O=C(C[n+]1cccc2ccccc21)c1ccc(NC(=O)c2ccccc2)cc1	n	n	n	n	n
CC(C)CNC(=O)COC(=O)C1c2ccccc2Oc2ccccc21	n	n	n	65.8	n
O=C1C=C(c2cc3ccccc3s2)CCC1	n	n	n	51	n
CC(/C=N/NC(=O)c1cc(-c2ccc(Cl)cc2)nc2ccccc12)=C\c1ccco1	85	87	n	n	n
Cn1c(=O)c2c(nc(NCCOc3ccc(F)cc3)n2C)n(C)c1=O	n	n	n	n	n
Cc1ccc(/C=N/NC(=O)c2cc(-c3ccccc3)nc3ccccc23)o1	n	n	n	54	n
O=C(Nc1ccc(S(=O)(=O)NC2=NCCCCC2)cc1)c1cccs1	x	n	n	n	n
COc1cc(N=Nc2cccc(S(N)(=O)=O)c2)c2ccccc2c1N	n	n	74.1	n	n
CO[C@H]1CN(C)C(=O)c2cc(NC(=O)c3ccc(-c4ccccc4)cc3)ccc2OC[C@@H](C)NC[C@@H]1C	x	112	x	x	x
C[C@@H]1CCCCO[C@@H](CN(C)C(=O)Nc2ccc(F)cc2)[C@H](C)CN([C@H](C)CO)C(=O)c2cc(NS(=O)(=O)c3ccc(Cl)cc3)ccc2O1	x	91	x	x	x
CCCCC1CCC(C(=O)OCC(=O)N(CCOC)c2c(N)n(Cc3ccccc3)c(=O)[nH]c2=O)CC1 (configuration not stated)	n	n	n	n	n
COc1cccc(-c2ccc3ncnc(NCc4cccs4)c3c2)c1	x	n	n	n	n
O=C(O)c1cccc(COc2ccc(CO)cc2Cl)c1	105	x	105	91	89
C#CCOCCOCCOCCNc1nc(N2CCN(C(=O)CCCCCCCCCCNC(=O)[C@H](CCCCN)n3cc(C[C@@H](C)CC)nn3)CC2)nc(N2CCN(C(=O)CCCCCCCCCCNC(=O)[C@H](CCCN=C(N)N)n3cc(C[C@@H](C)CC)nn3)CC2)n1	x	x	103.9	n	n
COc1ccccc1S(=O)(=O)N1CC[C@H]2[C@H](CO)Nc3ccc(-c4ccc(F)cc4)cc3[C@H]21	x	71.8	x	x	x
OC[C@@H]1CC[C@@H]2O[C@H](CCc3ccc(C#CCc4ccccc4)cc3)[C@H](n3cc(-c4ccccc4)nn3)C[C@@H]2O1	x	62.2	x	x	x
O=c1[nH]c(-c2ccccc2)nc(CN2CCCCC2)c1O	x	n	n	n	n
COC(=O)c1c(-c2ccc(C)cc2)csc1NC(=O)Cc1ccc(OC)c(OC)c1	n	x	n	n	n
CC(=O)c1cccc(NC(=O)c2cnn3ccccc23)c1	n	n	x	n	n
COc1ccc(CC(=O)Nc2ccc(S(=O)(=O)Nc3nccs3)cc2)cc1	n	n	n	n	n
NC(Cc1ccc(Cl)cc1)c1csc(NC(=O)NCC2CCCCC2)n1 (configuration not stated)	x	n	x	x	84
COc1cccc(OC)c1C(=O)NNC(=O)c1cccc(COc2ccc3c(c2)CCC3)c1	n	n	n	n	n
SMILES	aSyn UTR inh	PAX8 reporter	TRPM1 prom inh	EBV LMP1 NFkB	Shn3 3UTR inh
COC(=O)Cc1ccc(NC(=S)NCCCO)cc1	n	x	n	n	n
CCOC(=O)COc1cccc2c(=O)n(CC(=O)NCc3ccc(F)cc3)ccc12	75	n	n	n	n
C[C@@H]1CCCCO[C@H](CN(C)C(=O)Cc2ccccc2)[C@@H](C)CN([C@@H](C)CO)C(=O)c2cc(NS(=O)(=O)c3ccc(Cl)cc3)ccc2O1	x	79	x	x	x
COc1ccc(Cc2c(-c3ccc(C)cc3)nc3c(C)cc(Br)cn23)c(C)c1	x	n	x	x	n
CC(=O)n1cc(Nc2ccc([N+](=O)[O-])cc2)c2ccccc21	n	n	n	n	n
COc1cccc(/C=N/NC(=O)c2ccc(-c3ccccc3)cc2)c1O	76	x	69	57	91
CC(CN1CCOCC1)OC(=O)c1ccc(Br)cc1 (configuration not stated)	n	x	n	n	n
O=C(CC(C(=O)c1ccccc1)c1ccccc1)c1ccccc1 (configuration not stated)	x	x	n	n	n
O=C(NCc1ccccc1)C(c1ccccc1)N(Cc1ccccc1)C(=O)Cc1ccccc1 (configuration not stated)	x	79	x	x	x
C/C=C/c1ccc([C@@H]2[C@H](C#N)N(C(=O)CN3CCOCC3)[C@H]2CO)cc1	x	n	x	x	x
CCC(CO)Oc1cc(NCc2ccc(F)cc2)c2ncn(C(C)C)c2c1 (configuration not stated)	x	n	n	n	n
CO[C@H]1CN(C)C(=O)c2ccc(NC(=O)c3ccc(F)cc3)cc2OC[C@@H](C)NC[C@@H]1C	x	n	x	x	x
Cc1c(CCCl)c(Cl)n2c(nc3ccccc32)c1C#N	x	87	97	66	99
O=C1c2ccccc2C(=O)c2c1cccc2N1CCCC1	n	n	n	n	n
COc1ccc(/C=N/Nc2nc3ccccc3[nH]2)cc1OC	n	n	n	n	n
C/C(=N\NC(=O)CCn1nnc2ccccc21)c1cccs1	n	n	n	n	x

High-throughput results as filed in PubChem BioAssay.
